These results are taken from paper PMC7826789 (International Journal of Molecular Sciences, 2021).

Some test systems named below: MET(Y1235D); MET; MKNK1; MKNK2; MST1R; MST4; MTOR; MUSK; MYLK2.
Conditions in all cases: Compound Concentration (nM):1000
A further test deals with T1, MINK.
T1 construct: gene MINK1

The test system of another test is T2, MKK7.
T2 construct: gene MAP2K7

Another test concerns T3, MLCK.
T3 construct: gene MYLK3

A further test relates to T4, MLK1.
T4 construct: gene MAP3K9

The test system of another test is T5, MLK2.
T5 construct: gene MAP3K10

A further test deals with T6, MLK3.
T6 construct: gene MAP3K11

The test system of a further test is T7, MRCKA.
T7 construct: gene CDC42BPA

The subject of another test is T8, MRCKB.
T8 construct: gene CDC42BPB

A further test deals with T9, MST1.
T9 construct: gene STK4

For the next test, the system named is T10, MST2.
T10 construct: gene STK3

A further test has as its system T11, MST3.
T11 construct: gene STK24

Structures are written as SMILES.
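Further: KINOMEscan scanMAX binding as percent activity remaining versus control; lower means stronger binding.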

Regarding `NS(=O)(=O)c1ccc(N/N=C2\C(=O)Nc3ccc(-c4cnco4)cc32)cc1` [GW276655], the “Percent Control” value is 100% in the test on MET(Y1235D); 94% in the test with MET; 3.8% in the test with MINK; 93% with MKK7; 93% with MKNK1; 71% with MKNK2. Also, the “Percent Control” value in the test with MLCK is 19%; with MLK1, 73%; in the test with MLK2, 64%; with MLK3, 96%; with MRCKA it was 100%; in the test on MRCKB it was 98%. The “Percent Control” value was 92% in the test on MST1R; 100% in the test with MST1; 40% with MST2; 77% in the test with MST3; 53% with MST4; 100% in the test with MTOR. Also, the “Percent Control” value in the test with MUSK is on record as 100%; in the test on MYLK2, 73%.

In the case of `Cc1cc(O)cc(C)c1/C=C/c1cncc(C(N)=O)c1` [GW435821X], the “Percent Control” value in the test with MET(Y1235D) is 100%; with MET, 100%; with MINK, 87%; with MKK7, 100%; with MKNK1, 69%; in the test with MKNK2, 31%. For the same molecule, the “Percent Control” value in the test with MLCK is 100%; in the test with MLK1, 100%; in the test with MLK2, 56%; in the test with MLK3, 100%; in the test on MRCKA, 100%; with MRCKB, 100%. The “Percent Control” value with MST1R is 100%; with MST1 it was 100%; in the test on MST2, 100%; with MST3, 100%; with MST4, 69%; in the test on MTOR, 100%. Further, the “Percent Control” value in the test on MUSK and with MYLK2 was 100% throughout.

With `COc1cc(/C=N/Nc2ncnc3[nH]ncc23)ccc1O` [GW578748X], the “Percent Control” value in the test with MET(Y1235D) is 83%; with MET, 100%; in the test on MINK, 39%; with MKK7, 100%; in the test with MKNK1, 78%; in the test on MKNK2, 38%. Besides, the “Percent Control” value is 90% in the test on MLCK; 66% in the test on MLK1; 51% in the test on MLK2; 43% with MLK3; 100% in the test on MRCKA; 100% in the test on MRCKB. Besides, the “Percent Control” value was 100% with MST1R; 100% with MST1; 86% in the test on MST2; 93% with MST3; 20% in the test on MST4; 96% with MTOR. Moreover, the “Percent Control” value is listed as 100% in the test with MUSK and 81% in the test with MYLK2.

In the case of `NS(=O)(=O)c1ccc(Nc2ncc(-c3ccccc3)o2)cc1` [GW572399X], the “Percent Control” value is 100% with MET(Y1235D); 100% with MET; 40% in the test with MINK; 100% with MKK7; 39% in the test on MKNK1; 53% in the test on MKNK2. For the same molecule, the “Percent Control” value in the test with MLCK, in the test with MLK1, in the test on MLK2, with MLK3, with MRCKA and with MRCKB was 100% throughout. The “Percent Control” value in the test with MST1R is 100%; with MST1 it was 100%; with MST2, 100%; in the test on MST3, 100%; in the test with MST4 it was 65%; in the test with MTOR, 88%. Besides, the “Percent Control” value with MUSK and in the test with MYLK2 was 100% throughout.

Consider `CCS(=O)(=O)c1ccc(OC)c(Nc2ncc(-c3cccc(OC)c3)o2)c1` [GW580509X], for which the “Percent Control” value with MET(Y1235D) is 100%; in the test on MET, 100%; in the test on MINK, 70%; in the test with MKK7, 100%; in the test with MKNK1, 100%; in the test with MKNK2, 94%. For the same molecule, the “Percent Control” value in the test on MLCK is 100%; in the test on MLK1 it was 100%; in the test on MLK2 it was 100%; in the test with MLK3, 96%; in the test with MRCKA, 100%; in the test on MRCKB, 100%. For the same molecule, the “Percent Control” value in the test on MST1R, in the test on MST1, in the test on MST2, in the test on MST3, with MST4 and in the test with MTOR was 100% each time. In addition, the “Percent Control” value in the test with MUSK and in the test with MYLK2 was 100% in each case.

On to `CN(C)c1cc2c(Nc3ccc4c(cnn4Cc4ccccc4)c3)ncnc2cn1` [GW282974X], for which the “Percent Control” value in the test with MET(Y1235D) was 100%; in the test on MET it was 94%; in the test with MINK it was 100%; with MKK7 it was 95%; in the test with MKNK1 it was 74%; with MLCK, 98%. Also, the “Percent Control” value in the test on MLK1 was 89%; in the test on MLK2 it was 95%; in the test with MLK3, 100%; with MRCKA it was 100%; with MRCKB, 84%; in the test on MST1R, 100%. Further, the “Percent Control” value in the test on MST1 was 100%; in the test on MST2 it was 83%; with MST3, 90%; in the test on MST4 it was 83%; in the test on MTOR, 100%; in the test on MUSK, 95%. The “Percent Control” value in the test on MYLK2 came to 98%.

Regarding `COc1ccc2c(-c3ccnc(Nc4cccc(OC(F)(F)F)c4)n3)cnn2n1` [GW810372X], the “Percent Control” value in the test with MET(Y1235D) is 100%; in the test on MET, 100%; with MINK, 93%; in the test on MKK7, 100%; in the test with MKNK1, 73%; in the test on MKNK2, 100%. Besides, the “Percent Control” value is 100% with MLCK; 100% with MLK1; 74% in the test on MLK2; 100% with MLK3; 100% in the test on MRCKA; 99% in the test with MRCKB. Also, the “Percent Control” value in the test with MST1R is 100%; with MST1 it was 100%; in the test on MST2, 100%; with MST3, 98%; in the test with MST4, 60%; in the test on MTOR it was 100%. Further, the “Percent Control” value in the test on MUSK and in the test on MYLK2 was 100% each time.

Take `Cl.O=S1CCN(Cc2ccc(-c3ccc4ncnc(Nc5ccc(OCc6ccccc6)c(F)c5)c4c3)o2)CC1` [GW576924A]: the “Percent Control” value in the test on MET(Y1235D) was 100%; in the test on MET, 100%; in the test on MINK it was 89%; in the test with MKK7 it was 51%; in the test on MKNK1 it was 82%; in the test on MKNK2, 100%. In addition, the “Percent Control” value in the test on MLCK, with MLK1, in the test on MLK2, in the test with MLK3, with MRCKA and in the test with MRCKB was 100% in each case. Further, the “Percent Control” value in the test with MST1R, in the test with MST1, in the test with MST2, in the test with MST3, in the test on MST4 and in the test on MTOR was 100% in each case. Further, the “Percent Control” value with MUSK and in the test with MYLK2 was 100% each time.

Take `COc1cc2ncnc(Nc3ccc4c(cnn4Cc4ccccc4)c3)c2cc1OC.Cl` [GW282449A]: the “Percent Control” value in the test with MET(Y1235D) is 100%; in the test on MET, 100%; with MINK, 87%; with MKK7, 100%; in the test on MKNK1, 100%; in the test with MKNK2 it was 76%. Moreover, the “Percent Control” value with MLCK, with MLK1, with MLK2, in the test on MLK3, in the test on MRCKA and in the test with MRCKB was 100% in each case. Also, the “Percent Control” value with MST1R was 100%; in the test on MST1, 100%; in the test with MST2, 100%; in the test on MST3, 100%; in the test on MST4 it was 94%; in the test on MTOR, 100%. In addition, the “Percent Control” value with MUSK and with MYLK2 was 100% in each case.

As to `O=C1Nc2ccc(C(=O)c3ccco3)cc2C1=Cc1cc(Cl)c(O)c(Cl)c1` [GW406108X], the “Percent Control” value in the test with MET(Y1235D) is 100%; in the test with MET, 67%; in the test with MINK, 13%; in the test with MKK7, 78%; in the test on MKNK1, 72%; with MKNK2, 89%. In addition, the “Percent Control” value with MLCK is 100%; with MLK1, 97%; with MLK2 it was 100%; in the test on MLK3, 95%; in the test with MRCKA it was 100%; in the test on MRCKB it was 100%. The “Percent Control” value is 100% in the test with MST1R; 93% in the test on MST1; 0% in the test on MST2; 86% in the test with MST3; 79% with MST4; 100% in the test on MTOR. In addition, the “Percent Control” value with MUSK and in the test with MYLK2 was 100% throughout.
